Reference: PubChem BioAssay AID1209 (Sanford-Burnham Center for Chemical Genomics, 2008)
Among all 190,000 compounds or so, about 810 (0.43%) were called active. What follows is part of a selection rich in actives, with near analogues and random picks from the rest. Unmarked numbers belong to inactive results. No stated cut-off is given here; in the data, active means inhibition above about 50%; inactive means the rest.

These compounds were tested against Mannose-6-phosphate isomerase (Homo sapiens) (UniProt P34949) (assay: MPI enzyme activity inhibition – biochemical, fluorescence intensity, coupled assay, primary screen (AID 1209;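 further: plate controls were DMSO vehicle for no effect and wells lacking substrate for full effect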)). Conditions: purified PMI enzyme, at 20 µM, hits give high values.
Sequence of Mannose-6-phosphate isomerase (Homo sapiens) (P34949 whole entry, looked up): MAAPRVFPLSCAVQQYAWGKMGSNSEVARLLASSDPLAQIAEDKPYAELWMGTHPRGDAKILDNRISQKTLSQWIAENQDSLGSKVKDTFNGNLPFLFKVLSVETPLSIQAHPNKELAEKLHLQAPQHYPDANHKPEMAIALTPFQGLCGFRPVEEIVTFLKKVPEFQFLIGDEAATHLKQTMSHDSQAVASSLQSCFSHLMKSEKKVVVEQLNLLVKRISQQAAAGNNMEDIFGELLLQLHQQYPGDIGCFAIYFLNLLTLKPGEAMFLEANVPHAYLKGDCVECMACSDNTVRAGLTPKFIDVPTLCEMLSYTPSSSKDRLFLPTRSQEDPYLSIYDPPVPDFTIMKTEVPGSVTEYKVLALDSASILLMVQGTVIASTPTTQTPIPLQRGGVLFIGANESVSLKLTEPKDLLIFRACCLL

Which inhibition does the source give for `CC1=C/C(=N\OS(=O)(=O)c2ccccc2)C(C(C)C)=CC1=O` here?
The inhibition was 78.5% (active).

Which inhibition does the source give for `COC(=O)c1ccc(Sc2ccc(C)cc2)c(N)c1` here?
Its inhibition is 55% (active).

For `COc1cccc(C(c2sc3nc(C)nn3c2O)N2CCc3ccccc3C2)c1` (stereo not drawn), which inhibition is on record?
Its inhibition is 65.3% (active).

`Cc1ccc(NCCC(=O)c2cccc([N+](=O)[O-])c2)cc1` was tested. Which inhibition did it give?
Its inhibition is 43.5%.

For `COc1ccc(C(=O)NC(=S)NCC2CCCO2)cc1` (stereo not drawn), which inhibition is on record?
The inhibition was 2.8%.

How did the inhibition turn out when `COc1ccc(S(=O)(=O)NC(CC(=O)NCCc2ccc(OC)c(OC)c2)C(C)C)cc1` (stereo not drawn) was run?
The inhibition was -5%.

Which inhibition does the source give for `COc1cc(NC(=O)C(C)Oc2ccccc2)c(C(=O)O)cc1OC` (stereo not drawn) here?
Its inhibition is 10.7%.

With `O=C(c1ccc(C(=O)N2CCCc3ccccc32)s1)N1CCCc2ccccc21` as the compound, how does the inhibition read?
The inhibition was -2.1%.

With `O=C(COC(=O)c1cccnc1Cl)Nc1ccccc1OC(F)F` as the compound, how does the inhibition read?
The inhibition was -0.4%.

How did the inhibition turn out when `Oc1c(CN2CCc3ccccc3C2)cc(Cl)c2cccnc12` was run?
Its inhibition is 40%.

With `COC(=O)c1c(N2C(=O)CC(Sc3ccccc3C(=O)O)C2=O)sc(C)c1C` (stereo not drawn) as the compound, how does the inhibition read?
Its inhibition is -16.2%.

Which inhibition does the source give for `CCOC(=O)Cc1csc(NC(=O)Nc2cccc(Cl)c2)n1` here?
Its inhibition is -0.4%.

Which inhibition does the source give for `OCCN(CCO)c1ccc(C(c2ccccc2Cl)c2ccc(N(CCO)CCO)cc2Cl)c(Cl)c1` here?
Its inhibition is 22.1%.

With `COc1ccccc1-c1nnc(SCC(=O)O)n1-c1ccccc1` as the compound, how does the inhibition read?
The inhibition was 0.5%.

For `Oc1ccc(C=Nc2ccc3ncccc3c2)c(O)c1`, which inhibition is on record?
The inhibition was 68.4% (active).

With `CC(C)C(C(=O)OCC(=O)c1cccc([N+](=O)[O-])c1)N1C(=O)[C@@H]2[C@H]3CC[C@H](C3)[C@@H]2C1=O` (stereo partly drawn) as the compound, how does the inhibition read?
Its inhibition is 21.3%.

With `CCN(C(=O)CSc1nnc(Cn2nnc3ccccc32)o1)c1nc(C)cs1` as the compound, how does the inhibition read?
The inhibition was 9.1%.

Which inhibition does the source give for `CCOC(=O)c1ccc(N/C(=N\S(=O)(=O)c2ccccc2C)c2ccccc2)cc1` here?
The inhibition was 10.9%.

Which inhibition does the source give for `O=C(Nc1cccc(-c2nnc(-c3ccccc3)o2)c1)c1ccco1` here?
Its inhibition is 7.4%.

How did the inhibition turn out when `O=C1c2ccccc2C(=O)N1CC1c2ccccc2CCN1S(=O)(=O)c1cnc[nH]1` (stereo not drawn) was run?
The inhibition was 7.7%.

How did the inhibition turn out when `O=C(NCc1ccco1)c1ccccc1-c1ccc(C(F)(F)F)cc1` was run?
The inhibition was 4.9%.

For `Cc1ccc2nc(-c3cccnc3SCC(=O)N3c4ccccc4CC3C)[nH]c2c1` (stereo not drawn), which inhibition is on record?
The inhibition was 9.6%.

With `CCN(C(=S)NCc1ccccc1)c1cccc2ccccc12` as the compound, how does the inhibition read?
Its inhibition is 6.3%.

`O=C(NC1CCCCC1)C(c1ccc(O)c(O)c1)N(C(=O)Cn1nnc2ccccc21)c1cccc(O)c1` (stereo not drawn) was tested. Which inhibition did it give?
The inhibition was 47.5%.

Which inhibition does the source give for `CSc1ccc(/C=C/C(=O)c2ccc(NC(=O)Cc3ccccc3)cc2)cc1` here?
The inhibition was 15.3%.

With `Cc1ccc(C(=O)c2c[nH]cc2-c2ccccc2)cc1` as the compound, how does the inhibition read?
The inhibition was -1%.

With `COc1cccc(N(CC(=O)N2CCN(C)CC2)S(=O)(=O)c2ccccc2)c1` as the compound, how does the inhibition read?
The inhibition was 2.4%.

`Cc1ncc(CO)c(/C=N/NC(=O)c2ccc(Br)cc2)c1O` was tested. Which inhibition did it give?
The inhibition was 15.7%.

How did the inhibition turn out when `COc1cc(/C=C2\SC(c3ccc(C)cc3)=NC2=O)ccc1O` was run?
The inhibition was 14.1%.

For `O=C(O)c1ccc2nc(-c3ccccc3)sc2c1`, which inhibition is on record?
Its inhibition is -10.7%.

For `CCN1CCc2c(C#N)c(N3CCCCC3)nc(NCc3ccccc3)c2C1`, which inhibition is on record?
The inhibition was 30.4%.

With `O=C(O)/C=C/c1ccc(O)c(O)c1` as the compound, how does the inhibition read?
The inhibition was 56.4% (active).

Which inhibition does the source give for `Cc1ccc(S(=O)(=O)O/N=C2\CCCc3ccccc32)cc1` here?
The inhibition was 9.6%.

With `Cc1nnc(NC(=O)c2c(-c3ccccc3)noc2C)s1` as the compound, how does the inhibition read?
The inhibition was 0.7%.

How did the inhibition turn out when `Cc1ccccc1C(=O)NCCc1nnc(SCC(=O)Nc2nc(-c3ccccc3)cs2)n1C` was run?
Its inhibition is -0.8%.

For `Cc1cc(C)n(CC(=O)N/N=C/c2ccc3c(c2)OCO3)n1`, which inhibition is on record?
The inhibition was 12.1%.

With `O=[N+]([O-])c1ccc(Cc2ccncc2)cc1` as the compound, how does the inhibition read?
Its inhibition is 1.8%.

How did the inhibition turn out when `COc1ccc(C2(O)CCN(C(=O)c3c(F)cccc3F)CC2)cc1` was run?
Its inhibition is 2.8%.

`CNCc1ccccc1Sc1ccc(O)c(O)c1` was tested. Which inhibition did it give?
The inhibition was 74.9% (active).

With `N#CC(c1cccc(Cl)c1)c1ncc(C(F)(F)F)cc1Cl` (stereo not drawn) as the compound, how does the inhibition read?
The inhibition was 9.9%.

For `COc1ccc(N2CCC(CNC(=O)Nc3ccccc3)C2)cc1` (stereo not drawn), which inhibition is on record?
Its inhibition is 74.5% (active).

With `COC(=O)c1ccc(C(=O)OC)c(-n2c(=O)c3ccccc3c3ccccc3c2=O)c1` as the compound, how does the inhibition read?
Its inhibition is 80.2% (active).

Which inhibition does the source give for `COc1ccc(NC(=O)c2c(F)cccc2F)cc1S(=O)(=O)Nc1ccc(Br)cc1` here?
The inhibition was 19.4%.

Which inhibition does the source give for `Cc1cc2cc(C=O)c(Cl)nc2cc1C` here?
Its inhibition is 61.2% (active).

For `Cc1ccc(-c2nnn(CC(=O)N(CC(=O)NC3CCCC3)c3ccc(F)c(Cl)c3)n2)o1`, which inhibition is on record?
Its inhibition is -4.8%.

With `Cc1ccc(S(=O)(=O)N2CCCCC2)cc1NC(=O)Nc1ccc(Cl)cc1Cl` as the compound, how does the inhibition read?
The inhibition was 13.8%.

With `COCC(=O)N(C)c1nnc(-c2ccccn2)s1` as the compound, how does the inhibition read?
The inhibition was 102% (active).

How did the inhibition turn out when `O=[N+]([O-])c1cc(/C=N/NC(=S)Nc2ccccc2Cl)ccc1Cl` was run?
The inhibition was -6.9%.

With `COC(=O)c1sc(=S)n(-c2ccccc2OC)c1N` as the compound, how does the inhibition read?
Its inhibition is 0.3%.

How did the inhibition turn out when `O=C(CCc1ccc(S(=O)(=O)N2CCOCC2)cc1)N/N=C/c1ccc(F)cc1F` was run?
Its inhibition is 4.8%.

Which inhibition does the source give for `O=C(Nc1ccc(Br)cc1)c1ccccc1CC[N+](=O)[O-]` here?
Its inhibition is 17.3%.

`COc1ccc(OC)c(C2CC(=O)N3CN(c4ccccc4)CSC3=C2C#N)c1` (stereo not drawn) was tested. Which inhibition did it give?
The inhibition was 2.2%.

For `C=C(C)CN(CC)c1nc(N)c2c(N)nc3c(c2c1C#N)CC(=O)N3C12CC3CC(CC(C3)C1)C2`, which inhibition is on record?
The inhibition was 2.4%.

With `CN1CCN(Cc2cc(COCc3ccccc3)c3cccnc3c2O)CC1` as the compound, how does the inhibition read?
Its inhibition is 43.5%.

`COc1ccc(OC)c(-n2c(=S)[nH]c3c(sc(=S)n3-c3ccccc3)c2=O)c1` was tested. Which inhibition did it give?
The inhibition was 9.9%.

How did the inhibition turn out when `COc1cc2nc(NC(=O)c3ccc(Cl)cc3)[nH]c(=O)c2cc1OC` was run?
Its inhibition is 25.5%.

`C=CCn1c(N)c(C(=O)NCC2CCCO2)sc1=S` (stereo not drawn) was tested. Which inhibition did it give?
Its inhibition is -2.2%.

`O=C(NCC(c1ccco1)N1CCN(c2ccccc2F)CC1)OCc1ccccc1` (stereo not drawn) was tested. Which inhibition did it give?
Its inhibition is 18%.
